Screening data (PubChem BioAssay)
Hits are enriched below; roughly 4.7% of the tested compounds scored in any of these assays.
PABP1 MLLE inh – blocks PAM2 peptide binding to the PABP1 MLLE domain. inhibition, % at 20 µM. AID 588489. P11940. actives 0.36% (n = 360,000). GST-MLLE / FITC-PAM2 fluorescence polarization; in the data active = inhibition above about 35%, passing the limit was not always enough;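 note: plate controls were DMSO wells with GST-MLLE for no effect and wells lacking GST-MLLE protein for full effect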
PABP polyA inh – blocks human PABP binding to poly(A) RNA | fluorescence polarization | inhibition, % at 35 µM | AID 2014 | actives 1% (n = 290,000) | P11940;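 note: calls also rest on retests at 20 µM and on dose response follow-up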
UBC9 SUMO inh – blocks human SUMOylation mediated by UBC9; actives 0.36% (n = 290,000); HTRF SUMOylation assay, SAE1/SAE2 + UBC9, in vitro; inhibition, % at 35 µM; in the data active = inhibition above about 50%, passing the limit was not always enough
Target sequence (P63279 whole entry, looked up): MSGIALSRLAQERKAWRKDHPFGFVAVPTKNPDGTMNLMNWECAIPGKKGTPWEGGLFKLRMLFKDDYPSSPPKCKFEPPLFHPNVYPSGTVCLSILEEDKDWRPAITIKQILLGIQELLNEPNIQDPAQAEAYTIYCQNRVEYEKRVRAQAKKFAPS
eIF4H FP inh – inhibitors of RNA binding by human eIF4H; actives 0.94% (n = 290,000); eIF4H fluorescence polarization binding assay; Q15056; inhibition, % at 35 µM;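 note: calls also rest on retests at 20 µM and on dose response follow-up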
Efflux pump inh – antifungal efflux pump inhibition, Nile Red retention. S. cerevisiae Candida pump triplex. inhibition, % at 10 µM. actives 0.44% (n = 330,000);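 active = plate passing quality check with inhibition over a set limit, or well fluorescence over plate mean plus 4 SD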;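 note: Nile Red retained in pooled yeast measured as flow cytometry median fluorescence; 0% = buffer negative control and 100% = Enniatin B positive control; higher means more Nile Red kept so more efflux inhibition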
ALR H2O2 inh – blocks human ALR sulfhydryl oxidase activity; P55789; purified ALR, DTT oxidation, H2O2 HRP-luminol luminescence; inhibition, % (concentration not given with the values); actives 3.8% (n = 290,000); AID 485317;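 active = mean replicate inhibition above about 79%, with every replicate also reaching it, limit read from the data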
Target sequence (P55789 whole entry, looked up): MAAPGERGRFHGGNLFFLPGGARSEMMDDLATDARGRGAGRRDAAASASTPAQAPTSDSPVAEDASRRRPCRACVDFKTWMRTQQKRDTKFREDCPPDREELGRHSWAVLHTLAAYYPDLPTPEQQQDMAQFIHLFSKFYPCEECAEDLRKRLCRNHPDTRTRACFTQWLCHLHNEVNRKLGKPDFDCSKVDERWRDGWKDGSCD
* hit, by the source's call. Unless noted, the rule behind the calls is not given here.

Screening COc1ccc(-c2n[nH]c(=S)n2C2CCCCC2)cc1 returned PABP1 MLLE inh 16.5, PABP polyA inh -7.6, UBC9 SUMO inh 10.0, eIF4H FP inh 4.2, Efflux pump inh 0.0 and ALR H2O2 inh 88.7*.
Screening Cc1ccccc1CCNC(=O)c1ccc(Cl)c(S(=O)(=O)N2CC(C)OC(C)C2)c1 (configuration not stated) returned PABP1 MLLE inh -30.2 and Efflux pump inh -0.1.
`COCCn1c(=O)[nH]c2cc(C(=O)NCC3CCCO3)ccc2c1=O` (configuration not stated) gave PABP1 MLLE inh 3.5, PABP polyA inh -4.5, UBC9 SUMO inh -26.8, eIF4H FP inh -4.3, Efflux pump inh -0.2 and ALR H2O2 inh -11.3.
`COc1ccccc1C(CNC(=O)c1cccc(S(=O)(=O)N2c3ccccc3CC2C)c1)N(C)C` (configuration not stated) gave PABP1 MLLE inh -2.0.
Cc1ccc(NC(=O)c2cnc(SCC(=O)c3ccccc3)n(C)c2=O)cc1 was read as PABP1 MLLE inh 27.7, Efflux pump inh 0.0 and ALR H2O2 inh 0.6.
Cc1ccc2c(c1)N(C(=O)CCC(=O)NCc1cccnc1)CC(C)O2 (configuration not stated) was read as PABP1 MLLE inh 5.2, PABP polyA inh -8.6, UBC9 SUMO inh 8.3, eIF4H FP inh -13.9, Efflux pump inh -0.1 and ALR H2O2 inh -6.4.
For COc1ccc(N2C3=C(CC4=C2CCCC4=O)C(=O)CCC3)cc1 the results were PABP1 MLLE inh 78.7*, PABP polyA inh active, UBC9 SUMO inh 83.5, eIF4H FP inh 104.6*, Efflux pump inh -0.1 and ALR H2O2 inh 0.4.
Cc1cnc(C(=O)N(c2ccc(N3CCOCC3)cc2)C2C(=O)Nc3ccccc3N=C2c2ccc(F)cc2)cn1 (configuration not stated) was read as PABP1 MLLE inh 4.5.
`C=CCN(CC=C)C(=S)NC(=O)c1ccc(OC)c(Br)c1` gave PABP1 MLLE inh 43.6*, PABP polyA inh -2.2, UBC9 SUMO inh 34.3, eIF4H FP inh 2.6, Efflux pump inh 0.0 and ALR H2O2 inh -0.7.
Cc1nn(CCc2n[nH]c(=S)n2-c2ccc(F)cc2)c(C)c1[N+](=O)[O-] was read as PABP1 MLLE inh -3.0, PABP polyA inh -0.3, UBC9 SUMO inh -6.5, eIF4H FP inh -10.7, Efflux pump inh -0.2 and ALR H2O2 inh 80.8*.
`OCCN(CCO)CC(O)CN(c1ccccc1)c1ccccc1` (configuration not stated) gave PABP1 MLLE inh 0.9, PABP polyA inh 1.3, UBC9 SUMO inh 7.9, eIF4H FP inh -11.1, Efflux pump inh 0.1 and ALR H2O2 inh 98.8*.
Screening O=C(Nc1nnc(SCc2ccc(F)cc2)s1)c1ccc2c(c1)C(=O)N(c1ccccc1Cl)C2=O returned PABP1 MLLE inh -18.1, PABP polyA inh -1.3, UBC9 SUMO inh -4.8, eIF4H FP inh -5.3, Efflux pump inh 0.0 and ALR H2O2 inh -15.2.
Screening Cc1cc(C)cc(Nc2ccc(C(=O)O)cc2N)c1 returned PABP1 MLLE inh 13.1, PABP polyA inh active, UBC9 SUMO inh 26.0, eIF4H FP inh 53.6* and Efflux pump inh 0.1.
`O=C(O)C1CCN(C(=O)c2ccccc2N2C(=O)[C@@H]3Cc4c([nH]c5ccccc45)C(c4cccc(Cl)c4)N3C2=O)CC1` (some centres not stated) gave PABP1 MLLE inh -2.6, PABP polyA inh -1.1, UBC9 SUMO inh 2.9, eIF4H FP inh -3.3, Efflux pump inh -0.2 and ALR H2O2 inh 98.8*.
For CCOC(=O)Cn1nnc(-c2cc(OC)c(OC)c(OC)c2)n1 the results were PABP1 MLLE inh -10.1, PABP polyA inh 2.2, UBC9 SUMO inh 0.5, eIF4H FP inh -6.6, Efflux pump inh 0.1 and ALR H2O2 inh -32.7.
`O=C(COC(=O)Cc1c(F)cccc1Cl)NNC(=O)c1ccccc1` gave PABP1 MLLE inh -8.2 and Efflux pump inh -0.3.
`CCOC(=O)c1c(NC(=O)C2C3C=CC(C3)C2(C)C(=O)O)sc2c1CCCC2` (configuration not stated) gave PABP1 MLLE inh -5.8, PABP polyA inh 1.3, UBC9 SUMO inh 7.7, eIF4H FP inh 49.8, Efflux pump inh 0.3 and ALR H2O2 inh 91.0*.
`O=C(CSc1nc2ccccc2n1CCc1ccccc1)c1ccc(O)c(O)c1` gave PABP1 MLLE inh -98.9, PABP polyA inh 93.6*, UBC9 SUMO inh 64.6* and eIF4H FP inh 89.9*.
COc1ccc(-c2nc(CSCC(=O)N3CCN(C)CC3)c(C)o2)cc1OC was read as PABP1 MLLE inh -3.9, PABP polyA inh 6.3, UBC9 SUMO inh 13.4, eIF4H FP inh -11.1, Efflux pump inh 0.4 and ALR H2O2 inh 99.1*.
Screening c1ccc(C[C@H]2CN=C(Nc3ccccc3)N2CCC2CCCC2)cc1 returned PABP1 MLLE inh 1.8 and Efflux pump inh -0.1.
Screening COCc1cc(C)nc(SCC(=O)Oc2ccccc2)c1C#N returned PABP1 MLLE inh 3.6, PABP polyA inh 12.8, UBC9 SUMO inh 6.3, eIF4H FP inh 8.3, Efflux pump inh 0.4 and ALR H2O2 inh 0.6.
CCc1nc(SCC(=O)c2ccc3c(c2)OCCO3)c2ccccc2n1 was read as PABP1 MLLE inh 26.5, PABP polyA inh 8.0, UBC9 SUMO inh -9.2, eIF4H FP inh -11.0 and Efflux pump inh 0.1.
`CC[N+]1(CC(O)COC2CC(C)CC(C)(C)C2)CCOCC1` (configuration not stated) gave PABP1 MLLE inh -114.3, PABP polyA inh 62.2*, UBC9 SUMO inh -19.7, eIF4H FP inh -1.7, Efflux pump inh 0.0 and ALR H2O2 inh -12.5.
COc1ccc(NC(=O)C2CCCCN2N)cc1OC (configuration not stated) was read as PABP1 MLLE inh 6.8, PABP polyA inh 2.7, UBC9 SUMO inh 24.2, eIF4H FP inh -4.5, Efflux pump inh -0.1 and ALR H2O2 inh -12.7.
Screening O=C(O)/C=C/C(=O)Nc1ccc(-c2ccccc2)cc1 returned PABP1 MLLE inh 0.2, PABP polyA inh 5.2, UBC9 SUMO inh 16.2, eIF4H FP inh -5.4, Efflux pump inh 0.0 and ALR H2O2 inh 98.2*.
`O=C(OCC(=O)N1CCN(c2ccccc2)CC1)c1ccccn1` gave PABP1 MLLE inh 12.8, PABP polyA inh -6.6, UBC9 SUMO inh 1.0, eIF4H FP inh -9.0, Efflux pump inh 0.1 and ALR H2O2 inh 73.7.
Screening O=C(NC(=S)NNC(=O)c1ccccc1[N+](=O)[O-])c1ccc(Br)cc1 returned PABP1 MLLE inh 18.5, PABP polyA inh 6.5, UBC9 SUMO inh -17.0, eIF4H FP inh 6.3, Efflux pump inh 0.0 and ALR H2O2 inh 98.8*.
O=[N+]([O-])c1ccccc1/C=N/n1c(C2CCCCC2)n[nH]c1=S was read as PABP1 MLLE inh -23.4, PABP polyA inh 36.9, UBC9 SUMO inh 0.2, eIF4H FP inh 7.8, Efflux pump inh -0.1 and ALR H2O2 inh 96.6*.
CCCc1cc(-c2ccc3c(c2)COc2c4ccccc4nn2-3)on1 was read as PABP1 MLLE inh -12.3, Efflux pump inh 0.0 and ALR H2O2 inh 6.7.
Screening COc1ccc(C(=O)Nc2ccc(N3CCCC3)cc2)cc1OC returned PABP1 MLLE inh -7.6, PABP polyA inh 15.5, UBC9 SUMO inh -5.5, eIF4H FP inh 4.0, Efflux pump inh 0.1 and ALR H2O2 inh 99.1*.
For CS(=O)(=O)c1ccc(C(=O)Nc2ccc(N3CCOCC3)cc2)c(Cl)c1 the results were PABP1 MLLE inh -6.9, PABP polyA inh -6.6, UBC9 SUMO inh 16.5, eIF4H FP inh -8.4, Efflux pump inh 0.0 and ALR H2O2 inh 52.2.
